Test results as given in paper PMC10726135, “HNF4α isoforms regulate the circadian balance between carbohydrate and lipid metabolism in the liver”.
Over roughly 18,000 sequences, “log2 normalized intensity” has its median near 0.36; the highest 2% begin near 7.3. The full list was thinned out, with the highest values kept by preference.

biological target: T1, HNF4alpha8 (COS-7 nuclear extract) (Homo sapiens, UniProt P41235-5 1-452); assay: protein-binding microarray; COS-7 nuclear extract on double-stranded Agilent 4x180k PBM; binding buffer, salt, pH and temperature not given in the material; high values mean tight binding; details: chain copies: 2; label: 3' end of strand 1 on the slide; dsDNA, one strand shown
T1 sequence: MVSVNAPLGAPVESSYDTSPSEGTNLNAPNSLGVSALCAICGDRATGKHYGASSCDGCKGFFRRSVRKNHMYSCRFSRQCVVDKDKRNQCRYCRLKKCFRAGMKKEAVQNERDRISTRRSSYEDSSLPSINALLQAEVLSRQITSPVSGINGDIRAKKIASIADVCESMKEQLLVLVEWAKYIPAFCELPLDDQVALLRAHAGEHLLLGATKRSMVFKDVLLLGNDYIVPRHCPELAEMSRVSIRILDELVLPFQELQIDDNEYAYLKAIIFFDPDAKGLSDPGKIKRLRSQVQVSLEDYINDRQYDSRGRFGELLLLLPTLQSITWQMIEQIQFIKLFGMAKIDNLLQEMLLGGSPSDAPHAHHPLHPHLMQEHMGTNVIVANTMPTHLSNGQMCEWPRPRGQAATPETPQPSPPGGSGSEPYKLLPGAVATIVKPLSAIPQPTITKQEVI
Summary of the method: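 Nuclear extracts of COS-7 cells transiently transfected with a human HNF4α isoform were applied to a custom Agilent SurePrint G3 4x180k array bearing ~44,000 double-stranded ~60-nt test sequences, each in quadruplicate. The bound protein was imaged on an Agilent G2565CA scanner at 2-µm resolution. Binding signal is the normalized, background-corrected gProcessedSignal from Agilent software.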

| Sequence | binding signal [log2 normalized intensity] |
| --- | --- |
| TCCTTTTGACCACAGTTATCTCCCCAGCTTGCCTAGGGAGATTAGAGTATCGGTCGA | 2.38 |
| GGTGATGTGAACCTCGATCCCTGGCTAAGGGCCTAGGGAGATTAGAGTATCGGTCGA | 2.38 |
| GTGAGTGTGTTGGCAAGAGATCTGCAGGGTGCCTAGGGAGATTAGAGTATCGGTCGA | 1.02 |
| TGAGCCATCCTGAACAAATGTACTGGATATGCCTAGGGAGATTAGAGTATCGGTCGA | -0.391 |
| AGGAGTGTCTTTCTCCTTGAACACAGTGTTGCCTAGGGAGATTAGAGTATCGGTCGA | 1.24 |
| CTTTGCCCCCAGCCTCTCACAGTAGCCCAGGCCTAGGGAGATTAGAGTATCGGTCGA | 4.72 |
| AAAGACTTGCTCATTGATGAGTGACCTTTGGCCTAGGGAGATTAGAGTATCGGTCGA | 7 |
| TCTTAACATCAGAAGTTGGACTTTGTACATGCCTAGGGAGATTAGAGTATCGGTCGA | 9.76 |
| GGGCTGAGGATGAGGACTTTGGTCTTATTAGCCTAGGGAGATTAGAGTATCGGTCGA | 4.45 |
| AGTCCATGTGTTAAATAATAACACTCCCATGCCTAGGGAGATTAGAGTATCGGTCGA | -0.441 |
| TAAAATGGACTTTGTGGGCCAAAAGCAGCCGCCTAGGGAGATTAGAGTATCGGTCGA | 2.65 |
| GGGGTCAAAGTCCCCTGAGCTTGAGTCCATGCCTAGGGAGATTAGAGTATCGGTCGA | 6 |
| AAGCTATTCACTTTTTGGCCTTTGGCTGTTGCCTAGGGAGATTAGAGTATCGGTCGA | 3.01 |
| TGGACTTTGGAATTAAGGAGATTTGGCTTTGCCTAGGGAGATTAGAGTATCGGTCGA | 5.99 |
| CTTGGGGTCAAAGTACATCCCCTAAAACATGCCTAGGGAGATTAGAGTATCGGTCGA | 6.61 |
| GCAGTTTTTGATCAAGGAGGACTTTGGAATGCCTAGGGAGATTAGAGTATCGGTCGA | 7.54 |
| GTGGCTACCTGTGCAGATATTTAACCTTTGGCCTAGGGAGATTAGAGTATCGGTCGA | 4.61 |
| CTTCCAGTCCACAGTCCAGTGACTATCTGCGCCTAGGGAGATTAGAGTATCGGTCGA | 1.02 |
| ATATAAAAACTAACCATACTGAGTGTTGGTGCCTAGGGAGATTAGAGTATCGGTCGA | -0.252 |
| ATAAGGTAACAGGCCAAAGGGCAAGAACAAGCCTAGGGAGATTAGAGTATCGGTCGA | 3.1 |
| TGCCTTATCTGGTTCAAAGGTCATTTCTGCGCCTAGGGAGATTAGAGTATCGGTCGA | 7.61 |
| GGTGACCCCTCAGTTTTTCTCTTTTGACCTGCCTAGGGAGATTAGAGTATCGGTCGA | 4.77 |

| Sequence | binding signal [log2 normalized intensity] |
| --- | --- |
| TGACTTTCTTCCTATGGGATCAAAGTGCGAGCCTAGGGAGATTAGAGTATCGGTCGA | 5.69 |
| GGCAGATATGAAAGAGCCATGGACTGCTGAGCCTAGGGAGATTAGAGTATCGGTCGA | -0.289 |
| CCCCGCCCGCAGCCCAGTCTTGGCCCCACCGCCTAGGGAGATTAGAGTATCGGTCGA | 6.38 |
| GTCAAATCACTGAAGCGACCCCTCGAGGCAGCCTAGGGAGATTAGAGTATCGGTCGA | 1.82 |
| CTTTGGACTTGAATTATCCTTATGGTCTCTGCCTAGGGAGATTAGAGTATCGGTCGA | 0.611 |
| TGTCTTCTGACCTTTGGCAATATCTCCCAGGCCTAGGGAGATTAGAGTATCGGTCGA | 3.96 |
| TTGAAAGTTTGGTGGACTTTGGCCGTGAAGGCCTAGGGAGATTAGAGTATCGGTCGA | 7.64 |
| AAAGAGATTGGACTTTGGCCTGTGAATCCAGCCTAGGGAGATTAGAGTATCGGTCGA | 9.05 |
| CTGAGAAGATGAAAGACGAAAGGGACTTTGGCCTAGGGAGATTAGAGTATCGGTCGA | 2.82 |
| GCAATGTGGACTTTGTCCTGTGGGCTGTAAGCCTAGGGAGATTAGAGTATCGGTCGA | 8.03 |
| TGAATCCTCTTTGAGTCTGGTGTTCTCTTGGCCTAGGGAGATTAGAGTATCGGTCGA | 1.65 |
| GCGTAGCCCAAAGGTCAGTCTGCAGCTAATGCCTAGGGAGATTAGAGTATCGGTCGA | 3.36 |
| TTGCCAGTTCCCATTTGCGCTGGTTTTATGGCCTAGGGAGATTAGAGTATCGGTCGA | 1.65 |
| CATCTGAACTCTTCATGGACTCCTCTTATCGCCTAGGGAGATTAGAGTATCGGTCGA | 2.06 |
| CAATGACCTTTGACCCTTCTCTGGGAGAAAGCCTAGGGAGATTAGAGTATCGGTCGA | 8.44 |
| CTGGACTTTCCTTTGTTGGGAGACTTTTTAGCCTAGGGAGATTAGAGTATCGGTCGA | 1.45 |
| CTTTTCTGCTTTTGGAATTTGACCTCATTTGCCTAGGGAGATTAGAGTATCGGTCGA | 7.55 |
| AAAGGGACTCATCTCCAAACGAGACTTTGGGCCTAGGGAGATTAGAGTATCGGTCGA | 2.23 |
| CCCCTCCCCCAAGGCATGGGACCTTTGCCCGCCTAGGGAGATTAGAGTATCGGTCGA | 7.34 |
| GTGCTTGGACCTGCTCTGTTTTCTTTCGGTGCCTAGGGAGATTAGAGTATCGGTCGA | 1.24 |
| AGTTTGGTGGACTTTGGCCGTGAAGCCGTCGCCTAGGGAGATTAGAGTATCGGTCGA | 6.75 |
| GGACTTGGGACTTTCGAGTTAATGCTGGAGGCCTAGGGAGATTAGAGTATCGGTCGA | 3.2 |

| Sequence | binding signal [log2 normalized intensity] |
| --- | --- |
| TTGTTTACTCATGTGGTCCTAAGACTAACCGCCTAGGGAGATTAGAGTATCGGTCGA | 0.432 |
| ACCTTTGCCTTCTTGACATCTCTCTCTGCAGCCTAGGGAGATTAGAGTATCGGTCGA | -0.0607 |
| CAAAGCATAGCAAGAGTGACCTTTGCTCCAGCCTAGGGAGATTAGAGTATCGGTCGA | 9 |
| GCAAACCTGCCCTTTGCTCCAGAGGAAGATGCCTAGGGAGATTAGAGTATCGGTCGA | 3.81 |
| AGTCTAACTTTGGACTTTTATGTTAAGATCGCCTAGGGAGATTAGAGTATCGGTCGA | 2.93 |
| AAAGCCACCCCTTTCTCCTCTCTTTCCATAGCCTAGGGAGATTAGAGTATCGGTCGA | 0.633 |
| CAAGTTGGTTTACATTCTTAGAAGATAAAGGCCTAGGGAGATTAGAGTATCGGTCGA | 0.323 |
| CCTTTTATTTTCTTATCTGCCTAGGCATTTGCCTAGGGAGATTAGAGTATCGGTCGA | 1.58 |
| CCTTCCCTTTCATGTTGAACGTCTTCAGAAGCCTAGGGAGATTAGAGTATCGGTCGA | 1.35 |
| GGACTTGGTAAAGTCAATAATCTAGAAACCGCCTAGGGAGATTAGAGTATCGGTCGA | 0.338 |
| GAGGAGACCTTTGGATATCATATCATCTTCGCCTAGGGAGATTAGAGTATCGGTCGA | 2.39 |
| CAGGTATTTGCTCTGTGATAGCCTTTTACCGCCTAGGGAGATTAGAGTATCGGTCGA | 1.5 |
| TCCTTTTATCTTACATGCCTTATCTGGTTCGCCTAGGGAGATTAGAGTATCGGTCGA | 1.64 |
| TTGTTCAATAAGCAATACATTGAACTTTGAGCCTAGGGAGATTAGAGTATCGGTCGA | 8.23 |
| TTGGCTCTTATGTCCCTCCTGACCTTTGGAGCCTAGGGAGATTAGAGTATCGGTCGA | 9.16 |
| AACCTTCATCTCTCTTTGTTGACATCTGCTGCCTAGGGAGATTAGAGTATCGGTCGA | -0.0144 |
| GCAGTTTAGAGAAAGGGTCAAAGGTTAAGCGCCTAGGGAGATTAGAGTATCGGTCGA | 9.04 |
| TATCTTTGGAGAATGCCTTTTGTGTAGGAGGCCTAGGGAGATTAGAGTATCGGTCGA | 1.69 |
| CAATCCCATGACCTTTGTACTAATGATTTGGCCTAGGGAGATTAGAGTATCGGTCGA | 6.73 |
| GGACAAAGTTCGTGGAAAGTGGAAGAATGGGCCTAGGGAGATTAGAGTATCGGTCGA | 0.952 |
| TTTGTCTGTGTAGACTCATCTGGTGTCATTGCCTAGGGAGATTAGAGTATCGGTCGA | 1.95 |
| AGAGGAAGATCTTTTTGATGACTTTGTAGGGCCTAGGGAGATTAGAGTATCGGTCGA | 0.915 |

| Sequence | binding signal [log2 normalized intensity] |
| --- | --- |
| TCCAGTGGACATTGGCCCTTTGACCTTTAAGCCTAGGGAGATTAGAGTATCGGTCGA | 8.05 |
| ATATCCCTGAGAGGCCAGTTTGACCTTTGCGCCTAGGGAGATTAGAGTATCGGTCGA | 8.82 |
| GAAGGAGCACCAATGACCTTTGACCCTTCTGCCTAGGGAGATTAGAGTATCGGTCGA | 11.2 |
| GCAACCTTTGCTCTCCCTCCTCTCTGAGCAGCCTAGGGAGATTAGAGTATCGGTCGA | 2.28 |
| CAGTCACAGCAGTGGACTTTGACCTTGGCAGCCTAGGGAGATTAGAGTATCGGTCGA | 9.69 |
| TTACTTTTGCAAGGTTTGTTCTTATCATGCGCCTAGGGAGATTAGAGTATCGGTCGA | 0.712 |
| CTTCACCTCCCCTAGACTTACTATTATGCCGCCTAGGGAGATTAGAGTATCGGTCGA | 1.86 |
| AGATCAGATGGGGTGAACTTTGGACCACATGCCTAGGGAGATTAGAGTATCGGTCGA | 8.04 |
| CACTTGTAGGCCTGTGTGCATGGAGTGCACGCCTAGGGAGATTAGAGTATCGGTCGA | 0.798 |
| TTGCCCTTTGCCCAACCCTCTCCCACTCCCGCCTAGGGAGATTAGAGTATCGGTCGA | 4.93 |
| GCTAGTAAGGAGCTGAGTCATAGTGGACTTGCCTAGGGAGATTAGAGTATCGGTCGA | 4.03 |
| TTCCCTAAGATTCTGGTCAAAGGTCAATGAGCCTAGGGAGATTAGAGTATCGGTCGA | 8.22 |
| CTGACATTCTCCACTTGGTGACTGTCATTTGCCTAGGGAGATTAGAGTATCGGTCGA | 0.274 |
| CTTTGCCCTCCCTAAATCCAGAGGTATTTGGCCTAGGGAGATTAGAGTATCGGTCGA | 2.04 |
| TAAGATACGAAGGGTTTAAAGGGCAGAAGAGCCTAGGGAGATTAGAGTATCGGTCGA | 2.39 |
| AATGCCCAGGATTCCTTTTTCACTGCTCACGCCTAGGGAGATTAGAGTATCGGTCGA | -0.85 |
| TATAGTTTATCTACCTTTGTACCTTTAGTAGCCTAGGGAGATTAGAGTATCGGTCGA | 4.65 |
| CCCACAGAGGGGGTTTGTTTTTTGCCCTTTGCCTAGGGAGATTAGAGTATCGGTCGA | 5.27 |
| ACAGGAGATCAGATGGGGTGAACTTTGGACGCCTAGGGAGATTAGAGTATCGGTCGA | 9.11 |
| TATTCAGTCCCCCATCCCAGAGGTCAAACTGCCTAGGGAGATTAGAGTATCGGTCGA | 5.57 |
| GCCTCTTTATCTCCTCCCCTTGAGACTTTAGCCTAGGGAGATTAGAGTATCGGTCGA | 2.97 |
